# Bioassay records as filed in PubChem BioAssay.
# Pf growth 96h: inhibits malaria parasite growth, 96 h | P. falciparum luciferase reporter growth, 96 h | Potency, µM (doses to about 28.7 µM), actives largely listed as inhibitors | 6.9% of 320,000 active | AID 504834
#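 Erythrocytes infected with luciferase-expressing P. falciparum were dispensed at 2% hematocrit and 0.05% parasitemia (final), then incubated with compounds 96 hours at 37 C in 5% CO2. Luminescence after detection reagent addition reported growth.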
# Shiga inhibitor: Shiga toxin inhibition | Vero cells, Shiga toxin protein synthesis inhibition reporter | inhibition, % at 38.7 µM | 9.2% of 290,000 active | AID 2315; in the data active means inhibition mostly above about 28%, no sharp cut-off; inactive means mostly below about 43%
# Pf growth 48h: P. falciparum growth inhibition at 48 hours (one generation) | P. falciparum luciferase growth in erythrocytes, 48 h | Potency, µM (series often up to 28.7 µM), usual class: inhibitors | 5.9% of 310,000 active
#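 Compounds are pin-transferred into medium, infected erythrocytes (2% hematocrit, 0.1% parasitemia final) are added, and plates sit one parasite generation at 37 C in 5% CO2. Detection reagent is then added and luminescence measured.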
# Cycloheximide cs: affects cycloheximide protein synthesis inhibition readout, counter-screen. 12% of 300,000 active. max response, %. cell reporter, cycloheximide protein synthesis inhibition counterscreen; in the data active means max response mostly above about 13%, no sharp cut-off; inactive means mostly below about 14%; further: read at 38.3 µM for the half of the compounds with a filed dose
# LmPK inhibitor: blocks Leishmania mexicana pyruvate kinase activity. purified LmPK, Kinase-Glo ATP luminescence, 1 h. Potency, µM (series often up to 57.5 µM), hits mostly inhibitors. 0.37% of 290,000 active
# Target sequence (Q27686 whole entry, looked up): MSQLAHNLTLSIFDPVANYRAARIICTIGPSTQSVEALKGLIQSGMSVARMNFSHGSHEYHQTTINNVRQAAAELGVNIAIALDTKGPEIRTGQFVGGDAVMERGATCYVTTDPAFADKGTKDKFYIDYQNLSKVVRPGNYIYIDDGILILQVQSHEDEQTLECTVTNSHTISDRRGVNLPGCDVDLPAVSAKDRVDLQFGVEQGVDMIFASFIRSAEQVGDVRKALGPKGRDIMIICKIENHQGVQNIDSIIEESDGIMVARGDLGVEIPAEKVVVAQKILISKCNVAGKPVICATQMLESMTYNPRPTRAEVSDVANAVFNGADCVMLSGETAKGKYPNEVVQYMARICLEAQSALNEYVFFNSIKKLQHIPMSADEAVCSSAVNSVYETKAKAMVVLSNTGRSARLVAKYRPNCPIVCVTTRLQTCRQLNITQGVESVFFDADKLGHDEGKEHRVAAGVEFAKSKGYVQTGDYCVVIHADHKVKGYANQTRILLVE
#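 ATP generated from ADP (0.1 mM) and PEP (0.5 mM) by 0.1 nM LmPK over 1 h at room temperature (pH 7.2 imidazole buffer) was detected by coupled luciferase luminescence. Values were normalized to uninhibited and no-enzyme wells.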
# Hits are given with their value; i = inactive; ? = inconclusive; nt = not tested or not shown; + = active, no number; [ ] = remark or other dose. Compounds with a hit are over-represented: about 22% of the library has one in this group of screens. Unless noted, the call rests on the fitted dose curve; in most records, active means well fitted inhibition curve with a large enough effect; inconclusive means small, poorly fitted or top-dose-only effect, or another doubt; inactive means no such curve, though single readings can be large or run the other way.
SMILES,Pf growth 96h,Shiga inhibitor,Pf growth 48h,Cycloheximide cs,LmPK inhibitor
Cc1cccc2c(-c3ccccc3)cc(=O)[nH]c12,?,i,i,i,i
Cc1cc(C)nc(SCc2cn3ccccc3n2)n1,i,i,i,22,i
Cc1cc(C)c(S(=O)(=O)N2CCOC2CNC(=O)C(=O)NCCCN2CCOCC2)c(C)c1 (stereo not drawn),?,80,i,35,i
O=C(CSCC(=O)c1ccccc1)Nc1ccccc1Cl,i,i,i,i,i
O=c1cc(CSc2ccccc2)[nH]c2ccccc12,i,i,10µM,i,i
CCOc1cc(S(=O)(=O)n2cc(-c3ccc(F)cc3)c(N)n2)cc(OCC)c1OCC,nt,i,8.3µM,i,i
CCOC(=O)c1c(NS(=O)(=O)c2ccccc2)n(CCCOC)c2nc3ccccc3nc12,i,i,10.4µM,i,i
Cc1nnc(SCC(=O)N2CCCCC2)s1,nt,33.8,i,17.6,i
C[C@]12C(=O)N(c3ccc(C(F)(F)F)cc3)C(=O)N1[C@@H]1c3ccccc3OC[C@@H]1[C@H]2c1ccccc1,?,i,?,i,i
C/C(=N\NC(=O)c1ccccc1O)c1cccs1,i,55.6,i,32.3,14.1µM
N=C1C(c2nc3ccccc3s2)=C(O)CN1NC(=O)c1ccco1,i,i,i,i,i
CN1CCN(NC(=O)c2cc(Br)ccc2Cl)CC1,i,i,i,i,i
CC(C)CCOCC(=O)Nc1cccc(C(=O)O)c1,i,120.4,i,105.1,i
CN(C)C(CNc1ccc(S(C)(=O)=O)cc1[N+](=O)[O-])Cc1ccccc1 (stereo not drawn),?,i,?,i,i
CCNC(=O)NC(=O)C(C)OC(=O)c1cccn1C (stereo not drawn),i,i,10µM,i,i
Cc1ccc(S(=O)(=O)NCCN=Cc2ccc(N(C)C)cc2)cc1,7.4µM,i,i,i,i
Cc1ccc(CCC(=O)Nc2ccc(C#N)cc2)o1,?,i,i,i,i
Clc1ccc2c(N3CCNCC3)ccnc2c1,nt,i,?,i,i
Cc1cccc(OC(C)C(=O)Nc2ccc(S(=O)(=O)N3CCCC3)cc2)c1 (stereo not drawn),10.4µM,i,?,i,i
CN(C)S(=O)(=O)c1ccc(N2CCCC2)c(C(=O)NCC2CCCCC2)c1,?,i,9.28µM,i,i
CCN(CC)S(=O)(=O)c1cc(Br)c(C)cc1OC,nt,i,i,i,i
CC(O)CN1CC(O)=C(c2nc3ccccc3s2)C1=N (stereo not drawn),i,i,i,17.4,i
Nc1nnc(SCC(=O)Nc2cccnc2Cl)s1,i,nt,i,nt,nt
Cc1ccc(S(=O)(=O)NCc2cn3ccccc3n2)c(C)c1,i,i,i,i,i
O=C(O)CCc1ccc(-c2ccccc2)n1CC1CCCO1 (stereo not drawn),nt,i,i,i,i
SMILES,Pf growth 96h,Shiga inhibitor,Pf growth 48h,Cycloheximide cs,LmPK inhibitor
CC(C)(C)C(=O)N1CCN(c2ccc(NC(=O)c3ccco3)cc2)CC1,?,i,i,i,i
CC(C)(C)c1ccc(-c2cnco2)cc1,i,i,i,i,i
CN(C)c1ccc(/C=[N+](\[O-])C(C)(C)/C=N/O)cc1,?,i,i,i,i
NC(=O)c1cc([N+](=O)[O-])c(Cl)cc1NCc1ccccn1,i,nt,?,nt,nt
COc1ccc(-c2cc(-c3ccccc3)nc(Cl)n2)cc1OC,?,i,i,13.8,i
COc1ccc(-c2csc(NC(=S)NC(=O)/C=C/c3ccco3)n2)cc1Br,?,i,10µM,i,i
Cc1ccc(NS(=O)(=O)c2ccc(C(=O)N3CCCCCC3)cc2)cc1,?,nt,10µM,nt,nt
Cc1ccc(N(CC(=O)NC(C)C)C(=O)CCC(=O)Nc2nccs2)c(C)c1,i,i,i,28,i
COc1cccc(-c2csc(N3CCN(C(=S)NCC(C)C)CC3)n2)c1,15µM,i,13µM,i,i
FC(F)(F)c1nc(-c2ccncc2)ncc1-c1nnnn1-c1ccccc1,?,i,?,i,i
C=CCNC(=S)NCc1cccnc1,i,i,i,i,i
ClC(Cl)c1nnc(-c2ccccc2)c(-c2c[nH]c3ccccc23)n1,9.28µM,+,?,i,i
O=C(Nc1c2c(nn1-c1ccc(F)cc1)CS(=O)C2)c1ccc2c(c1)OCO2 (stereo not drawn),i,i,i,i,i
COc1ccc(Cl)cc1-c1n[nH]c(=S)n1Cc1ccccc1,?,i,i,i,?
CC(=O)c1ccc(-n2c(C)ccc2-c2ccccc2)cc1,?,i,nt,29,i
O=C(Nc1ccc(F)cc1F)c1csc(-c2cccs2)n1,i,117.6,i,47.7,i
CCn1c(SCC(N)=O)nnc1-c1ccc2[nH]c(C)c(C)c2c1,i,i,i,i,i
O=C(CN1CCN(Cc2ccccc2)CC1)N1CCCc2c1c(=O)oc1ccc(O)cc21,i,i,2.9µM,i,i
C=CCN1C(=O)/C(=C\c2ccc(Oc3nc(N4CCOCC4)nc(N4CCOCC4)n3)c(OC)c2)SC1=S,i,i,?,i,i
COc1ccc(C2CC(=O)C(C(c3ccc(O)cc3)C3C(=O)CC(c4ccc(OC)cc4)CC3=O)C(=O)C2)cc1 (stereo not drawn),?,i,?,i,i
COc1ccc(C(=O)C2CCCN(Cc3cccc(C)n3)C2)c(OC)c1 (stereo not drawn),1.04µM,i,1.47µM,i,i
CCn1c(SCC(=O)Nc2ccc(OC)cc2OC)nc2nc3c(cc2c1=O)COC(C)(C)C3,8.28µM,i,?,i,i
N/C(=N\OC(=O)Cc1ccccc1)c1ccc([N+](=O)[O-])cc1,i,42,i,30,i
O=C(Nc1ccc(-c2cn3c(n2)SCC3)cc1)c1ccc2ccccc2n1,?,48.1,i,50.2,i
O=C(N[C@@H]1CCC(=O)N(CC[C@H](Oc2ccccc2)c2ccccc2)CC1)OCc1ccccc1,10.4µM,i,0.415µM,i,i
SMILES,Pf growth 96h,Shiga inhibitor,Pf growth 48h,Cycloheximide cs,LmPK inhibitor
O=C(NCc1ccc(F)cc1)c1cc2c(cc1Cl)N1CCCCCC1=NS2(=O)=O,?,nt,i,nt,nt
CCN(CC)C(=O)COc1c(-c2ccco2)oc2ccccc2c1=O,?,i,?,i,i
COc1cc(Nc2ccc(S(N)(=O)=O)cc2)c([N+](=O)[O-])nc1[N+](=O)[O-],i,nt,i,i,i
CC(C)c1ccc(C(=O)NC(=S)NCc2cccnc2)cc1,i,+,i,16.2,i
Cc1cccc(Nc2nnc(SCC(=O)NCc3cccs3)s2)c1C,6.6µM,42,i,i,i
Cc1cc(N2CCN(C)CC2)nc2ccc(NC(=O)c3ccc4c(c3)OCO4)cc12,nt,i,9.28µM,20.5,i
